Screening results from PubChem BioAssay.
Shiga toxin inh = Shiga toxin inhibition; actives 9.2% (n = 290,000); Vero cells, Shiga toxin protein synthesis inhibition reporter; inhibition, % at 38.7 µM; in the data active means inhibition mostly above about 28%, no sharp cut-off; inactive means mostly below about 43%
Pf growth 48h = P. falciparum growth inhibition at 48 hours (one generation) | P. falciparum luciferase growth in erythrocytes, 48 h | Potency, µM (top dose mostly 28.7 µM), hits mostly inhibitors | actives 5.9% (n = 310,000)
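Here the parasites carry a stable luciferase gene and grow inside erythrocytes in Albumax-based RPMI medium with compound for one erythrocytic cycle. Activity is scored as loss of luminescent signal.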
HCMV inh = inhibitors of human cytomegalovirus; activity change, negative = inhibition, % at 57.5 µM; AID 1259415; actives 4.5% (n = 410,000); HFF cells, HCMV-luciferase reporter, 72 h; active compounds read low; in the data active means activity change below about -60%; inconclusive means no clear call, values can overlap the other calls; inactive means above about -39%
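Two-dose cell screen: HFF monolayers treated with compounds and infected with luciferase-expressing HCMV at 1 PFU/cell, 72 h at 37C, then lysed for luciferase measurement.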
Pf growth 96h = P. falciparum growth inhibition at 96 hours. actives 6.9% (n = 320,000). Potency, µM (titrated, usually from 28.7 µM), usual class: inhibitors. P. falciparum luciferase reporter growth, 96 h
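Cell-based qHTS: luciferase-tagged P. falciparum in erythrocytes (2% hematocrit, 0.05% parasitemia final) incubated with compounds for 96 hours, 37 C, 5% CO2; luciferase detection reagent then added and luminescence measured.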
CHX counter = affects cycloheximide protein synthesis inhibition readout, counter-screen | AID 2314 | max response, % | actives 12% (n = 300,000) | cell reporter, cycloheximide protein synthesis inhibition counterscreen; in the data active means max response mostly above about 13%, no sharp cut-off; inactive means mostly below about 14%; further: read at 38.3 µM for the half of the compounds with a filed dose
Each line names hits and unclear results; the compound was inactive in the other large screens. Sampled rows, rich in hits. Any-hit rate of the full collection: about 20%. Unless noted, the call rests on the fitted dose curve; in most records, active means well fitted inhibition curve with a large enough effect; inconclusive means small, poorly fitted or top-dose-only effect, or another doubt; inactive means no such curve, though single readings can be large or run the other way.

O=Cc1cccn1-c1cccc([N+](=O)[O-])c1	Pf growth 96h 2.6µM
O=[N+]([O-])c1ccc(Nc2nc(N/N=C/c3cccc(F)c3)nc(N3CCCC3)n2)cc1	Pf growth 48h 2.9µM, Pf growth 96h inconclusive
CCOC(=O)c1cc(=O)nc(N)s1	none (no result: Shiga toxin inh, Pf growth 48h, Pf growth 96h, CHX counter)
C=C1C(=O)[C@]23C[C@H]1CCC2[C@]1(C)C(=O)CC[C@@](C)(C(=O)O)C1C[C@@H]3O (some centres undefined)	none (no result: Shiga toxin inh, Pf growth 48h, Pf growth 96h, CHX counter)
O=C(NCCc1ccc(F)cc1)C(=O)NCC(c1ccc2c(c1)OCO2)N1CCOCC1 (centres undefined)	none (no result: Shiga toxin inh, Pf growth 48h, Pf growth 96h, CHX counter)
O=C(NC1CCCN(Cc2ccc(Cl)cc2)C1)c1cnc2ccccn2c1=O (centres undefined)	HCMV inh -65
Cc1ccc2c(c1)C(=O)CC(c1ccc3c(c1)OCCO3)O2 (centres undefined)	Shiga toxin inh 64, CHX counter 41
CCCN(CC(=O)Nc1ccccc1C)CC(=O)Nc1ccc(Br)cc1F	Pf growth 48h inconclusive
CCN(CC)c1cc(C)c2cc(NC(=O)c3ccccc3OC)ccc2n1	Pf growth 48h inconclusive, HCMV inh -60, Pf growth 96h 9.3µM
COc1ccc(CCNC(=O)c2cc3sc(Cl)cc3n2C)cc1OC	Pf growth 96h 9.3µM
COc1cc2cc(CN(CCN3CCCC3)C(=O)Nc3ccc(F)cc3)c(=O)[nH]c2cc1OC	Pf growth 48h 9.3µM
CC1=C(C(=O)Nc2ccccc2C)C(c2cccnc2)n2nc(SCc3ccccc3)nc2N1 (centres undefined)	none (no result: Shiga toxin inh, Pf growth 48h, Pf growth 96h, CHX counter)
Cc1cc(=O)n2c3c(c4c(cc13)c(CN(C)C)cc(=O)n4C)OC2	HCMV inh -72.0 (no result: Shiga toxin inh, Pf growth 48h, Pf growth 96h, CHX counter)
CCC(C)NC(=O)c1[nH]c2cc(OC)ccc2c1Sc1ccc(C)cc1 (centres undefined)	none (no result: Shiga toxin inh, Pf growth 48h, Pf growth 96h, CHX counter)
CN(C(=O)c1ccncc1)c1nnc(-c2cccnc2)s1	Pf growth 96h inconclusive
CC1CCCCN1c1ncnc(N)c1[N+](=O)[O-] (centres undefined)	HCMV inh -77
Cc1cccc(NC(=O)CCC(=O)c2cccs2)n1	none (no result: Shiga toxin inh, CHX counter)
CCOc1ccc(NC(=O)CN(C)Cc2ccc3c(c2)OCO3)cc1S(=O)(=O)N1CCCC1	Pf growth 48h inconclusive, Pf growth 96h 3.3µM (no result: Shiga toxin inh, CHX counter)
COC(=O)C(CCSC)NC(=O)c1cc2c(n(-c3ccccc3)c1=O)CCCC2=O (centres undefined)	CHX counter 16.3
O=C(Nc1nnc(Cc2ccccc2)s1)c1ccccc1	Shiga toxin inh 39, Pf growth 96h inconclusive, CHX counter 17
C/C(=N\Nc1cc(N2CCOCC2)ncn1)c1cccc([N+](=O)[O-])c1	none
O=C(CCNC(=O)c1ccccc1Cl)Nc1nc(-c2ccc3ccccc3c2)cs1	Pf growth 48h inconclusive, HCMV inh inconclusive, Pf growth 96h inconclusive
COc1ccc(-c2nc3ccc(NS(C)(=O)=O)cc3o2)cc1	none (no result: Shiga toxin inh, Pf growth 48h, Pf growth 96h, CHX counter)
O=C(/C=C/Nc1cccc(C(F)(F)F)c1)C(F)(F)F	none
O=C(CN1C2=NCCCN2c2ccccc21)c1ccc([N+](=O)[O-])cc1	Pf growth 48h 1.9µM, HCMV inh -66, Pf growth 96h inconclusive
COc1cccc(N(CC(=O)NC(C)(C)C)C(=O)C2CSC(=O)C2)c1 (centres undefined)	none
COCC#Cc1ccc2c(c1)O[C@H](CN(C)C(=O)c1ccccc1)[C@@H](C)CN([C@H](C)CO)S2(=O)=O	none (no result: Shiga toxin inh, Pf growth 48h, Pf growth 96h, CHX counter)
CCCn1c(N)c(N(CCOC)C(=O)c2ccc(N(C)S(=O)(=O)c3ccc(C)cc3)cc2)c(=O)[nH]c1=O	Pf growth 48h inconclusive, Pf growth 96h inconclusive (no result: Shiga toxin inh, CHX counter)
Cn1c(/C=C/c2ccc(Cl)cc2)c([N+](=O)[O-])c(=O)n(C)c1=O	Pf growth 48h inconclusive, HCMV inh -98
COc1ccc(NC(=O)CSc2nc(-c3ccc(OC)cc3)cc(=O)[nH]2)cc1	none (no result: Shiga toxin inh, Pf growth 48h, Pf growth 96h, CHX counter)
COc1ccc(OC)c(-c2nc(C(=O)NCCCN3CCOCC3)cc3c2[nH]c2ccccc23)c1	Pf growth 48h 2.33µM, Pf growth 96h 2.94µM
CCOc1cccc(C=NNc2nc(=O)cc(C(=O)OC)s2)c1O	none (no result: Shiga toxin inh, Pf growth 48h, Pf growth 96h, CHX counter)
CC(C)OC(=O)C1CC(C)(O)C(=O)C(C(=O)OC(C)C)C1c1ccc([N+](=O)[O-])cc1 (centres undefined)	Pf growth 48h inconclusive, HCMV inh -64.3, Pf growth 96h inconclusive
O=C(c1ccc(=O)n(Cc2ccc(Cl)c(Cl)c2)c1)N1CCOCC1	none
Clc1cccc(-n2ncc3c(N4CCN(Cc5ccccc5)CC4)ncnc32)c1	none (no result: Shiga toxin inh, Pf growth 48h, Pf growth 96h, CHX counter)
COc1ccc(-c2cc(C(=O)Nc3ccc(C(N)=O)cc3)c3ccccc3n2)cc1OC	Pf growth 48h inconclusive, HCMV inh -92, Pf growth 96h 3.7µM, CHX counter 14
CC(C)c1ccc(/C=C(/C#N)c2nnc(NC(=O)c3ccccc3)s2)cc1	none
COc1cccc(C(=O)NCC(=O)NCc2cc(=O)n(C)c(=O)n2C)c1	Pf growth 96h inconclusive
Nc1nnc(SCC(=O)c2ccc3ccccc3c2)s1	Shiga toxin inh 150.7, CHX counter 85.4 (no result: Pf growth 48h)
COc1ccc(CCNS(=O)(=O)c2ccc(N3CCCCS3(=O)=O)cc2)cc1OC	none (no result: Shiga toxin inh, Pf growth 48h, Pf growth 96h, CHX counter)
COc1cc(NC(=O)c2ccccc2)ccc1NC(=O)Cc1ccccc1	none
Oc1ccc(C[C@H]2CN([C@@H](Cc3ccc(O)cc3)CN3CCC[C@@H]3CN3C(=S)NC[C@@H]3Cc3ccccc3)C(=S)N2CC2CCCCCC2)cc1	HCMV inh -97 (no result: Shiga toxin inh, Pf growth 48h, Pf growth 96h, CHX counter)
Cc1ccc(-c2nc3ccccc3[nH]2)cc1NC(=S)NC(=O)c1ccccc1Br	Pf growth 48h inconclusive
CN1C(=O)NC(c2ccccc2[N+](=O)[O-])C2=C1CCCC2=O (centres undefined)	Pf growth 96h 9.3µM
CCOC(=O)c1ccc(NC(=O)Nc2ccon2)cc1	Shiga toxin inh 66, HCMV inh active, CHX counter 31
COc1ccc(OC)c(NC(=O)N(C)CCc2c(C)nn(C)c2C)c1	none (no result: Shiga toxin inh, Pf growth 48h, Pf growth 96h, CHX counter)
O=C1Cc2cc(S(=O)(=O)NCc3ccc(F)cc3)ccc2N1	none (no result: Shiga toxin inh, Pf growth 48h, Pf growth 96h, CHX counter)
Cc1cc(C(=O)NCCc2ccc(Cl)cc2)c2c(C)nn(-c3cccc(F)c3)c2n1	none (no result: Shiga toxin inh, Pf growth 48h, Pf growth 96h, CHX counter)
COc1ccc(-c2cc(C)no2)cc1S(=O)(=O)N1CCOc2ccc(C)cc21	Pf growth 48h inconclusive
COc1cc(OC)cc(C(=O)Nc2cc(-c3nc4ccccc4s3)ccc2OC)c1	none (no result: Shiga toxin inh, Pf growth 48h, Pf growth 96h, CHX counter)
O=S(=O)(Nc1ccc2oc(-c3ccccc3)nc2c1)c1ccccc1	CHX counter 31 (no result: Pf growth 96h)
COc1ccc2[nH]c3c(c2c1)CCNC3C (centres undefined)	Pf growth 96h 9.3µM
COc1ccc(CCNC(=O)CSCc2nc(-c3cccc(C)c3)oc2C)cc1OC	none (no result: Shiga toxin inh, Pf growth 48h, Pf growth 96h, CHX counter)
COc1ccc(OC)c(NC(=O)C(C)N2c3cccc4cccc(c34)S2(=O)=O)c1 (centres undefined)	none
COc1ccc(-c2cnc(C)o2)cc1S(=O)(=O)Nc1ccc(NC(C)=O)cc1	none (no result: Shiga toxin inh, Pf growth 48h, Pf growth 96h, CHX counter)
Cc1ccc(OC(C)C(=O)N2CCc3ccccc32)cc1 (centres undefined)	Pf growth 48h 2.94µM (no result: Pf growth 96h)
CCN(CC(=O)Nc1ccccc1OC)C(=O)CC1CCCC1	none (no result: Shiga toxin inh, Pf growth 48h, Pf growth 96h, CHX counter)
O=C(c1ccc(CNS(=O)(=O)c2cccc(Cl)c2)cc1)N1CCCCC1	none
Cc1c(C#N)c(NC(=O)CCl)n(Cc2ccccc2)c1C	Pf growth 48h inconclusive, HCMV inh inconclusive, Pf growth 96h 18.5µM
Cc1ccccc1C(N)c1ccncc1 (centres undefined)	Pf growth 96h 5.86µM
COc1ccc2c(C(=O)CCl)c[nH]c2c1	Pf growth 48h 15µM, HCMV inh -101, Pf growth 96h inconclusive
Cc1ccc(OCC(=O)Nc2ccc(O)c(-c3nc4ccccc4o3)c2)cc1	HCMV inh -76
